Assay results as given in the supplement of paper PMC10849652.
Of roughly 8,800 targets only a part is listed; those with a hit were picked by preference. About 0.5% of all pairs of compound and target were hits. Values without a mark were called inactive.

How the values were obtained:
Test in all cases: log2 fold change, soluble protein after heating vs DMSO (PISA); higher = thermal stabilisation; K562 lysate, 10 uM; active = over 0.2 and 3.5 SD of the protein, either way, in both replicates (recomputed)
[1] = compound: C1=CC=C(C=C1)[C@H](COC2=CC3=C(C=C2)NC(=O)N3)NC(=O)C4=CC=CN(C4=O)CC5=CC(=C(C=C5)F)F
How it was run: (§1)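 To prepare the extract, K562 pellets were dounce-homogenised in PBS pH 7.4 with 1 mM MgCl2, giving crude material at 1 mg/mL protein. This was treated with 10 μM compound for 30 min, then heated in aliquots for 3 min over 48°C-58°C before pooling and addition of NP-40 to 0.5% at 4°C. Centrifugation at 21,000xg for 90 min left soluble protein in the supernatant, which TMTpro 16plex LC-MS/MS quantified with equalised channel sums. Results are log-two fold changes in thermal stability compared with solvent controls, from duplicates.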

[2] = compound: CC1=C(SC2=C1C(=N[C@H](C3=NN=C(N32)C)CC(=O)N)C4=CC=C(C=C4)Cl)C
How it was run: as §1

[3] = compound: CC1=C2C(=CC=C1)N=C(N(C2=O)C3=CC=CC=C3C)CN4C=NC5=C(N=CN=C54)N
How it was run: as §1

[4] = compound: Cc1sc2c(c1C)C(c1ccc(Cl)cc1)=N[C@@H](CC(=O)OC(C)(C)C)c1nnc(C)n1-2
How it was run: as §1

[5] = compound: c1ccc([C@@H]2C[C@H]2NC2CCNCC2)cc1
How it was run: as §1

Sequence of UniProt P26640 (P26640 whole entry, looked up): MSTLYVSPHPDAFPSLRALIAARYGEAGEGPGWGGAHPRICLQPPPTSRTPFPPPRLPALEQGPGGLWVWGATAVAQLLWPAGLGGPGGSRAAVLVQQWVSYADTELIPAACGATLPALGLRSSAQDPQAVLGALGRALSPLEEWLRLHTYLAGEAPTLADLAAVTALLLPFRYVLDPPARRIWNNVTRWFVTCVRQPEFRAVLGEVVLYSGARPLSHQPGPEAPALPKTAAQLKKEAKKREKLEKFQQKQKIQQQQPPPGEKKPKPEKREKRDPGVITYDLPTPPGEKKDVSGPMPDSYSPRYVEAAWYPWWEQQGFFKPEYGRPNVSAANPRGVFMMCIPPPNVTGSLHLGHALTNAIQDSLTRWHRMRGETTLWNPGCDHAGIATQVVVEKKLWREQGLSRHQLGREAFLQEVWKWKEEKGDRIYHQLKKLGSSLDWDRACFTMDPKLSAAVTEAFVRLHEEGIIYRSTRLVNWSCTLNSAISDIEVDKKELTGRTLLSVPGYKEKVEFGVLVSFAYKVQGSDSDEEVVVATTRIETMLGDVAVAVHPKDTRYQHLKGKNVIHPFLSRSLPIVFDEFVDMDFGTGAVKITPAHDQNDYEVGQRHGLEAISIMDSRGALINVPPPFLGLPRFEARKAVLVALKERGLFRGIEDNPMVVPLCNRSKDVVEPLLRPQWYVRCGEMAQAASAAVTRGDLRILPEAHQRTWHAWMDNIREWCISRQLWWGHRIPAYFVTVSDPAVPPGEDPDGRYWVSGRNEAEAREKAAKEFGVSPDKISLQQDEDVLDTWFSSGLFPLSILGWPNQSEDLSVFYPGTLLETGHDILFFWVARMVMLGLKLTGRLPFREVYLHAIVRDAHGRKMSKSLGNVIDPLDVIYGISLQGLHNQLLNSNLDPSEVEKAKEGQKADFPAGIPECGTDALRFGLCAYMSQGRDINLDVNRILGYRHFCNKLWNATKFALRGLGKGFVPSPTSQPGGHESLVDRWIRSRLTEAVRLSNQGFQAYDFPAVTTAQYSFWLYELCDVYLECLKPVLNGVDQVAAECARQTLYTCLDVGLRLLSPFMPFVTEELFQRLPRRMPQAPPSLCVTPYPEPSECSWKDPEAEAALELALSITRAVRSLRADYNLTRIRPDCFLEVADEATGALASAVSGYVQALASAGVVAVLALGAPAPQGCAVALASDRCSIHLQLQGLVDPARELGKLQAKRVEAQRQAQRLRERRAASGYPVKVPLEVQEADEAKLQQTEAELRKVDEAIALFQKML
Sequence of UniProt Q9BQA1 (Q9BQA1 whole entry, looked up): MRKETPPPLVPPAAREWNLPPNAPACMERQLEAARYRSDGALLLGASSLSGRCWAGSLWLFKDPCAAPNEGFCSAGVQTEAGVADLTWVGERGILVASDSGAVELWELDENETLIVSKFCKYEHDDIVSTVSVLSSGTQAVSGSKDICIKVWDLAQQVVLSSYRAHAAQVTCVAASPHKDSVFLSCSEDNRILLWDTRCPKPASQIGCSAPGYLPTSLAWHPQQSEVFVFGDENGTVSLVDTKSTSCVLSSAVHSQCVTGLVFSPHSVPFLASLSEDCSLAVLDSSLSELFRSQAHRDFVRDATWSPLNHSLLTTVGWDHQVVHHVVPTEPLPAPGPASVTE
Sequence of UniProt P27348 (P27348 whole entry, looked up): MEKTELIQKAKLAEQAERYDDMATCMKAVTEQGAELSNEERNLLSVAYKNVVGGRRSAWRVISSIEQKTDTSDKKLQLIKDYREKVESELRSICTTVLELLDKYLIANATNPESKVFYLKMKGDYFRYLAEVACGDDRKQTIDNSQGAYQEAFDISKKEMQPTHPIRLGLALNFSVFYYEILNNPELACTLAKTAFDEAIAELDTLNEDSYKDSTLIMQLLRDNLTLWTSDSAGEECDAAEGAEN
Sequence of UniProt Q9BTA9 (Q9BTA9 whole entry, looked up): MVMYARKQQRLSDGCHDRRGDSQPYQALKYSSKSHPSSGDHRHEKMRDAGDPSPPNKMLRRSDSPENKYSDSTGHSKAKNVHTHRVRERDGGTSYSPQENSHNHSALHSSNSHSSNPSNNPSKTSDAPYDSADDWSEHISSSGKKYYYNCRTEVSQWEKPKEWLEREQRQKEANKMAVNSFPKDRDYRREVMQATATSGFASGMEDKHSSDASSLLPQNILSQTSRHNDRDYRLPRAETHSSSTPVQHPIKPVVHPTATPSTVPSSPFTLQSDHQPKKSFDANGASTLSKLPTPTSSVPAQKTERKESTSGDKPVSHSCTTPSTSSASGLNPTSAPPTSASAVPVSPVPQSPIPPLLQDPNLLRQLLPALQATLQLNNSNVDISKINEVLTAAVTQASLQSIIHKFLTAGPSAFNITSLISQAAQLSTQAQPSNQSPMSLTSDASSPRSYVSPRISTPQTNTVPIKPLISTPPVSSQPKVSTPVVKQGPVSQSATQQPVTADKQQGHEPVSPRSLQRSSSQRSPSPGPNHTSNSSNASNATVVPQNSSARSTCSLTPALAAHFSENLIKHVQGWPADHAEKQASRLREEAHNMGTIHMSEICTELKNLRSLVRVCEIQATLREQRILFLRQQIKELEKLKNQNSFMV
Sequence of UniProt Q96S15 (Q96S15 whole entry, looked up): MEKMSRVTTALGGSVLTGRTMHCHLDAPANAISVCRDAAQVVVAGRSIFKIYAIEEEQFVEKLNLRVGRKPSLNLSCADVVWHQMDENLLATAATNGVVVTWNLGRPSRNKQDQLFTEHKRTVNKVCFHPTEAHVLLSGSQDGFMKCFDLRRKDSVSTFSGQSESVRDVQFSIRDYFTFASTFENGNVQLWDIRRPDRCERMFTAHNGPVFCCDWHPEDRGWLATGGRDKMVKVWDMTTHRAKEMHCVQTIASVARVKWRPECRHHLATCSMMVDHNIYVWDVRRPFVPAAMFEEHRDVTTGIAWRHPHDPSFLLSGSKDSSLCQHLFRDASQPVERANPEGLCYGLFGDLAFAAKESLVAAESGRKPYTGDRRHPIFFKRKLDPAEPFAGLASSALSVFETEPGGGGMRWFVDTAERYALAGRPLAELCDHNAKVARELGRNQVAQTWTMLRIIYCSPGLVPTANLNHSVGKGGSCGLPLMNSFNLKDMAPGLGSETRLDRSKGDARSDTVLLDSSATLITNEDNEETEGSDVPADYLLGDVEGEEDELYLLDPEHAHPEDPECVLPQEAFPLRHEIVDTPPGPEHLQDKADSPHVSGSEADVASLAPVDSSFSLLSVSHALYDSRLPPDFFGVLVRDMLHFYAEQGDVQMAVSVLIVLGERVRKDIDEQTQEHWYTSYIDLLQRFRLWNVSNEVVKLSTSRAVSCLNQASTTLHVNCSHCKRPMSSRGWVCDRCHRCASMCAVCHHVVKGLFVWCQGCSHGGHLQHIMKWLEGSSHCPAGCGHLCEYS
Sequence of UniProt Q96TA2 (Q96TA2 whole entry, looked up): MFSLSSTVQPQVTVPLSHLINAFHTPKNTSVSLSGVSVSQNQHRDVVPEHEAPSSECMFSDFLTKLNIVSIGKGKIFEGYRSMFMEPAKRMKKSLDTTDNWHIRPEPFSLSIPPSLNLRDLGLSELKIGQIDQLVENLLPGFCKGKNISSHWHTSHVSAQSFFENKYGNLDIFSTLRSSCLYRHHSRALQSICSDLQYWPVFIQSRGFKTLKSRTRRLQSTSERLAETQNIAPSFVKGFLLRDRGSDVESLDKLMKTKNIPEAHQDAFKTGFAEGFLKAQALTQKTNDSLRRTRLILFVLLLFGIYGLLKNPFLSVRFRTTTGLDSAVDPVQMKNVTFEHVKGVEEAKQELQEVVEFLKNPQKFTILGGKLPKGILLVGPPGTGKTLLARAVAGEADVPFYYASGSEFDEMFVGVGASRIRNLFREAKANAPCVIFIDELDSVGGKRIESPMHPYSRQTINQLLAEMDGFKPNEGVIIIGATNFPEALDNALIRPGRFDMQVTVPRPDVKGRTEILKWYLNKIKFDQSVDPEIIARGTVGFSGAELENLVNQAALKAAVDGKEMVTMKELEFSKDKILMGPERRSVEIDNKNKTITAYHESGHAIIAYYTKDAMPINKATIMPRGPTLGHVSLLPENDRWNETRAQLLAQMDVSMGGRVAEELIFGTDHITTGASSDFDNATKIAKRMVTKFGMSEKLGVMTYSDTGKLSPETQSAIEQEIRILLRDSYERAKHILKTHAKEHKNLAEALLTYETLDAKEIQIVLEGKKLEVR
Sequence of UniProt Q9UN37 (Q9UN37 whole entry, looked up): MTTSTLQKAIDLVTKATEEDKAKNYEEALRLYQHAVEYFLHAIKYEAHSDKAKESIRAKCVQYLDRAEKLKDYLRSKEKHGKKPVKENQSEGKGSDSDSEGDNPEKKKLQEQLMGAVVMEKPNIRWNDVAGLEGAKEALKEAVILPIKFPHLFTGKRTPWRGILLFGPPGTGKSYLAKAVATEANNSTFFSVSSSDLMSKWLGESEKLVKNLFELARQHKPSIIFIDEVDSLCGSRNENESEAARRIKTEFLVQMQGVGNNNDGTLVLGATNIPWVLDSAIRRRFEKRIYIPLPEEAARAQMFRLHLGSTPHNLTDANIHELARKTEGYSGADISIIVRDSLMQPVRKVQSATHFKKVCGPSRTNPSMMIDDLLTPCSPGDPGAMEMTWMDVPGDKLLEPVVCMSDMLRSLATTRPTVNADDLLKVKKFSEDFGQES
Sequence of UniProt Q6PHR2 (Q6PHR2 whole entry, looked up): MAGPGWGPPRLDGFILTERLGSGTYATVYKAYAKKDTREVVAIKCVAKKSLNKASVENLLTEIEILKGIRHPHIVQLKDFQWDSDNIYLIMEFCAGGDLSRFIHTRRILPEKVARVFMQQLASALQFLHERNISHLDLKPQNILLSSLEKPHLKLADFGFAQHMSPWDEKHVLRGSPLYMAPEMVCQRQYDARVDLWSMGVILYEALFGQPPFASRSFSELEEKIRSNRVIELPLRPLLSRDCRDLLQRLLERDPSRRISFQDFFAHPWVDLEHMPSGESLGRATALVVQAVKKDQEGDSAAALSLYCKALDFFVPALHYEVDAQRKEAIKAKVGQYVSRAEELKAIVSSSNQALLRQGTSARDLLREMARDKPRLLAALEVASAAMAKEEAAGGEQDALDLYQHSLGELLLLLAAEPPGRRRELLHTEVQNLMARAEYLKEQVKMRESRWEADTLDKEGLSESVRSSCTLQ

Target | log2 fold change [1] | log2 fold change [2] | log2 fold change [3] | log2 fold change [4] | log2 fold change [5]
ZNF318 (UniProt Q5VUA4) | -0.017 | 0.133 | 0 | 0.018 | 0.038
ZNF845 (UniProt Q96IR2) | -0.239 | 0.048 | 0.114 | -0.058 | 0.083
YDJC (UniProt A8MPS7) | 0.001 | -0.012 | -0.003 | 0.012 | 0.018
ZNF217 (UniProt O75362) | -0.037 | 0.075 | 0.129 | 0.053 | 0
VPS4A (UniProt Q9UN37) | -0.056 | 0.034 | -0.102 | 0.017 | 0.074
ZNF609 (UniProt O15014) | 0.009 | 0.008 | 0.078 | -0.047 | -0.082
UNKL (UniProt E9PDK2) | -0.025 | 0.09 | 0.249 | 0.022 | 
XPO6 (UniProt Q96QU8) | -0.053 | 0.057 | 0.023 | 0.039 | -0.045
UQCC2 (UniProt Q9BRT2) | 0.008 | 0.019 | -0.056 | -0.057 | 0.095
ZBTB33 (UniProt Q86T24) | 0.046 | -0.082 | 0.003 | 0 | -0.015
YWHAQ (UniProt P27348) | 0.002 | 0.021 | -0.001 | 0.076 | 0.181
WDR77 (UniProt Q9BQA1) | 0.02 | 0.012 | 0.012 | 0.006 | 0.006
XPNPEP1 isoform 3 (UniProt Q9NQW7) | -0.007 | -0.025 | 0.002 | 0.044 | -0.006
UNC45A (UniProt Q9H3U1) | -0.036 | -0.011 | 0.036 | 0.004 | 0.039
UQCRC2 (UniProt P22695) | 0.003 | 0.037 | -0.007 | 0.006 | -0.015
ZNHIT6 (UniProt Q9NWK9) | 0.106 | -0.063 | 0.013 | 0.089 | 0.008
WDR91 (UniProt A4D1P6) | -0.009 | 0.027 | 0.009 | -0.02 | 0.026
WDR24 (UniProt Q96S15) | -0.066 | -0.475 (active) | -0.093 | 0.002 | -0.024
ZHX1 (UniProt Q9UKY1) | 0.016 | 0.036 | 0.022 | -0.224 | -0.22
ZFYVE19 isoform 3 (UniProt Q96K21) | 0.062 | -0.075 |  |  | 
VPS11 (UniProt Q9H270) | -0.018 | -0.001 | 0.044 | 0.048 | 0.029
ZDHHC18 (UniProt Q9NUE0) | 0.103 | 0.115 | 0.075 | -0.072 | 0.043
USP34 (UniProt Q70CQ2) | -0.002 | -0.015 | 0 | -0.004 | 0.073
WRB (UniProt O00258) | 0.018 | -0.021 | -0.029 | 0 | -0.191
VASP (UniProt P50552) | -0.005 | 0.006 | 0.008 | -0.052 | 0.017
WDHD1 (UniProt O75717) | 0.018 | -0.011 | -0.017 | 0.011 | 0.067
YME1L1 (UniProt Q96TA2) | 0.004 | -0.021 | 0.032 | -0.008 | 0.002

Target | log2 fold change [1] | log2 fold change [2] | log2 fold change [3] | log2 fold change [4] | log2 fold change [5]
YLPM1 (UniProt P49750) | -0.029 | -0.04 | 0.034 | 0.005 | 0.05
WEE1 (UniProt P30291) | -0.002 | -0.099 | -0.047 | 0.03 | 
URGCP (UniProt Q8TCY9) | 0.003 | 0.036 | 0.044 | 0.047 | 
USP9X (UniProt Q93008) | -0.033 | 0.005 | 0.014 | 0.008 | -0.001
VPS41 (UniProt P49754) | -0.046 | 0.005 | -0.016 | 0.067 | 0.13
WDR20 isoform 7 (UniProt Q8TBZ3) | -0.037 | -0.002 | 0.035 | -0.176 | -0.124
ZNF644 (UniProt Q9H582) | 0 | 0.003 | -0.098 | -0.009 | 0.01
ZFYVE19 (UniProt Q96K21) | 0.076 | 0.042 | 0.012 | -0.032 | -0.183
VPS39 (UniProt Q96JC1) | -0.008 | -0.002 | -0.006 | -0.009 | 0.3
WDR45 isoform 2 (UniProt Q9Y484) | -0.024 | 0.061 | 0.073 | -0.018 | -0.014
UTP3 (UniProt Q9NQZ2) | -0.009 | -0.035 | 0.076 | -0.158 | 0.018
WRNIP1 (UniProt Q96S55) | -0.051 | -0.033 | 0.024 | 0.016 | 0.06
USP3 (UniProt Q9Y6I4) | 0.026 | 0.006 | -0.056 | -0.044 | 0.073
WAC (UniProt Q9BTA9) | -0.03 | 0.056 | -0.013 | 0.041 | 0.037
VPS13C (UniProt Q709C8) | -0.111 | -0.002 | 0.061 | 0.018 | 0.008
YTHDC2 (UniProt Q9H6S0) | 0.004 | -0.018 | -0.078 | -0.002 | 0.058
VPS28 (UniProt Q9UK41) | -0.087 | -0.04 | -0.013 | 0.073 | 0
ULK3 isoform 4 (UniProt Q6PHR2) | -0.015 | 0.043 | -0.117 | -0.026 | 0.125
VARS (UniProt P26640) | -0.022 | 0.013 | 0.013 | 0 | 0.031
USE1 (UniProt Q9NZ43) | 0.006 | 0.008 | -0.119 | -0.109 | -0.002
VPS54 (UniProt Q9P1Q0) | -0.157 | 0.136 | 0.044 | 0.053 | -0.217
WDR3 (UniProt Q9UNX4) | 0.039 | -0.026 | 0.006 | -0.014 | 0.056
XAB2 (UniProt Q9HCS7) | -0.009 | 0.05 | 0 | -0.018 | 0.035
VRK2 (UniProt Q86Y07) | 0.004 | 0 | -0.242 | -0.023 | -0.018
USP10 isoform 2 (UniProt Q14694) | -0.038 | 0.029 | 0 | -0.013 | 0.023
VPS35L (UniProt Q7Z3J2) | 0.013 | 0.004 | 0.044 | -0.032 | 0.013
WDR7 (UniProt Q9Y4E6) | 0.055 | 0.011 | 0.019 | 0.029 | -0.027
